Out of some 48,000 compounds screened, about 13,000 (27%) showed an effect of 50% or more. The list shows a part of the results.
System: Wolbachia pipientis
Assay: Anti-Wolbachia Cell-Based Screen
Assay type: functional
Design: scale not given: in the data most compounds retested in dose-response had high values
Conditions: 5 µM

Structure (SMILES)	Percent Effect [%]
CN(C)S(=O)(=O)c1csc(C(=O)N2CCSCC2)c1	-1.993
Cc1ccnn1-c1ccc(C(=O)N2CCCC(n3ccnc3)C2)cc1 (stereo not given)	116.9
O=C(O)C(F)(F)F.O=C(c1ccccn1)N1CC[C@H]2[C@H]1CCN2S(=O)(=O)C1CC1	-10.64
Cc1ccc(-n2nnnc2SCN2CCCCC2=O)cc1C	-13.91
CN(C)S(=O)(=O)NCCn1nc(-c2ccccc2)n(C)c1=O	-0.1642
CCC(O)CN1CCN(C(=O)c2ccnc(N(C)C)c2)CC1 (stereo not given)	-16.43
CC(C)C(=O)N1CCN(c2cc(N(C)C)cnn2)CC1	9.778
Cn1cnnc1-c1cncc(NCc2cccc3c2OCO3)c1	-7.225
CC(CNC(=O)c1nnn(-c2ccccc2)c1C(F)(F)F)N(C)C (stereo not given)	5.891
CC(NC(=O)CSCC#N)c1ccccc1 (stereo not given)	5.295
CC(C)Sc1ccc(C(C)NC(=O)CNS(C)(=O)=O)cc1 (stereo not given)	-8.082
COc1c(CNC2CCOc3c(Cl)cccc32)c(C)nn1C.Cl (stereo not given)	-20.37
NC(=O)CN1CCC(NC(=O)Nc2nccs2)CC1	9.96
CC(C)c1nc2c(n1C)CCN(CCc1ccccn1)C2	5.197
COC(=O)C1CN(Cc2ccccc2C(C)(C)C#N)CCO1 (stereo not given)	1.007
O=C(c1ccc2nccn2c1)N(CCO)Cc1ccccc1F	-19.18
O=C(CCc1ccc(-n2cnnn2)cc1)Nc1ccncc1	118.2
CC(C)NC(=O)c1cc2c([nH]c1=O)CC(c1cccs1)CC2=O (stereo not given)	-15.67
Cc1nc2c(c(N3C[C@@H](C)[C@@](C)(O)C3)n1)CCC2	13.84
CN1C(=O)C(c2cccnc2)CC12CCN(C(=O)c1cccn1C)CC2 (stereo not given)	-11.09
Cc1ccc(-c2n[nH]cc2CNCC2CCc3nnc(C)n3C2)cc1 (stereo not given)	-17.97
CCOc1ccc(N(C)Cc2nnc(C)o2)cc1	3.578
Cc1ccc(-c2nc(CNCC3CN(C)CCO3)co2)c(C)c1 (stereo not given)	99.3
Cc1cc(=O)n2ncnc2n1CC(O)c1cc(Cl)ccc1Cl (stereo not given)	-47.28
CS(=O)(=O)NC1CCN(C(=O)NCc2cccnc2)CC1	127.5
COc1cc(C(=O)Nc2nc(C)no2)ccc1C	-1.332
CCCc1n[nH]c(C2CN(CCCOc3ccccc3)CCO2)n1 (stereo not given)	-4.502

Structure (SMILES)	Percent Effect [%]
CC(=O)N1CCc2ccc(S(=O)(=O)N3CCCCC3C)cc21 (stereo not given)	-39.69
CNC(=O)c1csc(-c2ccoc2)n1	6.478
CCOCCNC(=O)c1cccnc1Sc1cc(OC)ccc1OC	152.7
O=C(c1cccnc1)N1CCN2C(=O)N(Cc3ccc(F)cc3)C[C@H]2C1	2.014
Cc1ccccc1OCC1CCCN(C(=O)CN(C)C2CCNCC2)C1 (stereo not given)	4.855
COCCN1C(=O)C2(CCC(C(=O)Nc3ccc(F)cc3)CC2)N=C1C (stereo not given)	17.41
O=C(CCn1cc(Cl)cn1)Nc1nncs1	-12.52
CC(C)C(Sc1nncn1C1CC1)C(=O)NCc1cccnc1 (stereo not given)	102
COc1cccc(CCC2CCCCN2)c1 (stereo not given)	69.8
CCCS(=O)(=O)NCC(C)c1ccc(F)c(F)c1 (stereo not given)	-6.211
COc1cccc(CNCc2c(C(C)C)nn(C)c2N(C)C)c1OC	-9.439
O=C(CC1=CCCCC1)NCc1ccnc(OC2CCOCC2)c1	4.75
CCc1cnccc1C(=O)NC1CCN(C(=O)C2CCCCC2)CC1	87.11
Cc1cc(=O)c(C(=O)N(C)Cc2ccc(Cl)c(F)c2)c[nH]1	0.1621
O=C(C1=CCCC1)N1CCO[C@H]2[C@@H](OCC3CC3)CC[C@@H]21	-8.51
CC(C)CCN1CN=C(NS(=O)(=O)c2ccc(F)cc2)NC1	13.74
CCc1nc(C2CCCN(C(=O)c3ccc(OC(C)C)nc3)C2)no1 (stereo not given)	4.592
CCS(=O)(=O)N1CCC(c2nn(CCN(C)C)c3ncccc23)C1 (stereo not given)	95.82
CCCc1n[nH]c(C2CN(CCNC3CCCCC3)CCO2)n1 (stereo not given)	8.814
CC(C)n1c(C(=O)N2CCCC2)nc2c1CCN(c1ncccn1)C2	-6.562
O=C(C1CCCCC1)N1CCN(Cc2nc(-c3ccco3)no2)CC1	98.36
CCS(=O)(=O)N1CCC(C(=O)NC(Cc2ccsc2)c2nccs2)CC1 (stereo not given)	102.7
O=C(NCc1ccc2c(c1)OCO2)N1CCCC2(C1)OCCO2	2.082
CN(C)CCCn1ccc(-c2cccc(-c3cncnc3)c2)n1	-27.48
CN(C)Cc1nn(C)c2c1CN(C(=O)Nc1cccc(F)c1)C2	-15.2
CCc1ncc2c(n1)CN(CC(O)COc1ccc(C#N)cc1)CC2 (stereo not given)	-19.89
CCN1CCCC1Cn1ccc2ccc(C(=O)OC)cc2c1=O (stereo not given)	-21.42

Structure (SMILES)	Percent Effect [%]
COc1ccccc1C1(CNc2ncc(S(N)(=O)=O)s2)CC1	-5.545
COC[C@H]1CC[C@H]2[C@H](CCN2C(=O)c2ccncc2F)O1	114.1
Cc1ccc(-c2nc(CNc3ccc(C(N)=O)c(C)c3)cs2)o1	16.54
O=C(N1CCOCC1)N1CCc2[nH]nc(COc3cccc(Cl)c3)c2C1	2.718
O=C(c1ccc(-n2cccn2)nc1)N1CCC(c2ccc(O)cc2)CC1	-5.1
O=C(CCN1CCSCC1c1ccccc1)N1CCOCC1 (stereo not given)	2.279
O=C(CCn1cccn1)NCC(c1cccs1)N1CCOCC1 (stereo not given)	0.8626
CN(Cc1nnc2n1CCC2)S(=O)(=O)c1cc(Br)ccc1Br	5.695
Cc1ccc(N2CCCC(NCc3cscn3)C2)nn1 (stereo not given)	-5.01
CCS(=O)(=O)N1CC(c2nc(-c3cccs3)no2)C1	0.556
CCn1cc(CN2CCC(O)(Cn3nc(C)ccc3=O)CC2)cn1	106.9
Cc1cc(F)ccc1CNCc1cccc(C(=O)N2CCCC2)c1	100.5
NC(=O)CCCNC(=O)Cc1cccc(I)c1	-16.28
O=C1CN(c2ccc(CNC(=O)c3ccc[nH]3)cc2F)CCN1	1.628
Cc1ncc(CN2CCC(n3cc(-c4ccc(F)cc4)nn3)CC2)cn1	6.515
CC1(C)[C@H](Cc2cc(CN3CCCCC3)on2)C[C@@H]1NC(=O)C1CC1	0.3573
CN1CCCC1c1cccc(Cc2ccc(F)cc2)n1 (stereo not given)	109.9
Cn1cccc1-c1cc(C(=O)N2CC(c3cccnc3)C2)[nH]n1	-4.055
CCn1c(C2CCCN(S(=O)(=O)C3CC3)C2)nn(CCN(C)C)c1=O (stereo not given)	1.006
O=C(c1ccc(F)cc1Cl)N1CCn2c(nnc2C(F)(F)F)C1	-1.794
Cc1cc(C)n(CC2CN(CC(=O)Nc3c(C)n[nH]c3C)CCO2)n1 (stereo not given)	-5.671
CS(=O)(=O)NC[C@H]1Cn2c(-c3ccc(F)cc3)cnc2CO1	-20.98
O=C(c1ccco1)N1CCCC2(C1)CN(c1nncs1)CCO2 (stereo not given)	86.33
CS(=O)(=O)NCc1ccc(C(=O)NCc2ccc3c(c2)CCC3)o1	9.511
CCOC(=O)c1n[nH]cc1CN1CCOC(Cc2ccccc2)C1 (stereo not given)	4.032
O=C1CN(Cc2cn(CC3CCCN(C4CCSCC4)C3)nn2)CCN1 (stereo not given)	-21.26
CC(C)(C)N1CC(C(=O)N2CCN(CCn3cncn3)CC2)CC1=O (stereo not given)	-32.16

Structure (SMILES)	Percent Effect [%]
O=C(O)C(F)(F)F.c1csc(CN2Cc3nccn3CC(Cn3cncn3)C2)n1 (stereo not given)	-6.751
Cc1noc([C@H]2CC[C@@H]3[C@@H](CCN3S(C)(=O)=O)O2)n1	5.645
O=C(O)C(F)(F)F.O=C([C@@H]1C[C@@H]2CCN(c3cccc(F)c3)C[C@H]2O1)N1CCCC1	103.2
CCCc1nc(C)cc(N2CCC3(CCC(=O)N(CCO)C3)CC2)n1	3.34
CCn1cc(CN2CCC(CN3CCCCC3)CC2)cc1C#N	-0.8018
CN1CCCC1c1cccc(Cc2ccccc2F)n1 (stereo not given)	-8.343
CCc1nc(C2CCCN2C(=O)CCc2nc(C3CC3)no2)no1 (stereo not given)	115.8
CC(=O)N1CCC2(CC1)CC(C(C)C)=NO2	118.9
COCC(=O)N1CCN(C(=O)C2(c3ccc(C)c(OC)c3)CC2)CC1	8.797
CSCCC(=O)N1CCCC(c2nccn2Cc2ccncc2)C1 (stereo not given)	-15.94
CSCC[C@@H](CO)NC(=O)c1ccc2nc(NS(C)(=O)=O)sc2c1	89.36
CCN(CC)c1ncnc2c(C)nn(CC)c12	92.35
O=C(NCCN1CCOCC1)Nc1cnc2cc(Cl)ccc2c1O	96.85
CS(=O)(=O)c1nnc(NC(=O)CCc2cc(F)ccc2F)[nH]1	-16.39
CCS(=O)(=O)N1CC[C@H]2OCC[C@@]2(C(=O)NC)C1	-10.89
CC(=O)NCCCC(=O)NC1(c2ccc(Cl)c(Cl)c2)CC1	-4.491
Cc1cccc(CN2CC[C@@H]3O[C@@H](C(=O)N4CCN(C)CC4)C[C@@H]32)c1	93.61
COc1cc(F)c(S(=O)(=O)N2CCN(C)Cc3ccccc32)cc1OC	-10.31
CC[C@@H](CO)NC(=O)c1cccc(CCC(C)(C)O)c1	0.6007
O=S(=O)(N1CCCC1)N1CC(c2ccnc(Nc3ccccn3)n2)C1	105.1
NC(=O)CN1CCC(c2cc(C(F)(F)F)n3ccnc3n2)CC1	134.1
O=C(Cc1ccc2c(c1)CCO2)Nc1ccc(-n2cncn2)nc1	-5.052
CNC(=O)[C@@H]1C[C@H](n2cc(-c3ccc(CN4CC=CC4)cc3)nn2)CN1	109.2
Cc1ncc2c(n1)CN(CC(=O)Nc1cc(C)on1)CC2	138
